Measured values from PubChem BioAssay AID485297 (National Center for Advancing Translational Sciences (NCATS), 2010).
The whole screen tested about 320,000 compounds, of which about 9,100 (2.8%) were called active. Inconclusive results (about 3%) are left out. Calls come from the whole dose curve; as a rule, active = well fitted activation curve with a large enough effect; inconclusive = small, poorly fitted or top-dose-only effect; inactive = no such curve, though single readings can be large or run the other way. Shown is part of a subset that was picked to be rich in actives. Entries that show only a call come without a potency.

Assay: qHTS Assay for Rab9 Promoter Activators; note: nearly all actives have a fitted effect of over 60% in size
Conditions: Huh7 Rab9 promoter-luciferase reporter, luminescence, 24 h; series mostly up to 9.22 µM
Summary of the method: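 Rab9 promoter-driven luciferase in stably transfected Huh7 cells; 1500 cells/well rested 2 h, exposed to compound in DMSO for 24 h at 37 °C, 5% CO2. Luminescence read 10 min after adding luciferase reagent at ambient temperature.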
Potency is the fitted concentration of half-maximal effect.

SMILES | Potency
CCN(CC)C(=O)c1sc2nc(-c3ccccc3)ccc2c1N | 1780 nM (active)
O=C(/C(=C/c1cccc(Cl)c1)c1nc2ccccc2[nH]1)c1ccccc1 | inactive
COc1ccccc1C(CNC(=O)c1ccc(C)c(S(=O)(=O)N2CCCCC2)c1)N(C)C (centres undefined) | inactive
COc1ccc(-c2c(-c3cc(OC)cc(OC)c3)n(C)c3ccc(-c4ccn[nH]4)cc23)cc1 | inactive
CC(C)(C)c1ccc(S(=O)(=O)N2CCN(C(=O)c3ccc4c(c3)C(=O)N(Cc3ccncc3)C4=O)CC2)cc1 | inactive
CC1CCCC(NC(=O)c2cc(S(=O)(=O)N3CCCCC3)ccc2Cl)C1C (centres undefined) | inactive
Cc1cc(C)c(CN2CCN(C(=O)Cn3ccc(NC(=O)OCc4ccccc4)nc3=O)CC2)c(C)c1 | inactive
Cc1ccc(C(=O)OCC(=O)NCc2cc(C)c(O)c(C)c2)cc1S(=O)(=O)N1CCCCC1 | inactive
Cn1c(COc2ccc(Cl)cc2)nc2ccccc2c1=O | inactive
CCN(c1ccccc1)S(=O)(=O)c1ccc(OCC(=O)N2CCCC2)cc1 | inactive
O=C1C=C(c2cc(C(F)(F)F)cc(C(F)(F)F)c2)C[C@@H](c2ccc3c(c2)OCO3)C1 | inactive
O=C(CCc1nc(-c2ccccc2)no1)Nc1cccc(C(=O)NC2CC2)c1 | inactive
CCOc1ccc(NC(=O)CN(C)C(=O)Cc2sc(C)nc2-c2ccc(F)cc2)cc1OCC | inactive
O=C(COc1ccc(Cl)cc1)Nc1ccc2oc(=O)ccc2c1 | inactive
CC(C)(C)OC(=O)NCCCCCNC(=O)c1[nH]cnc1C(=O)Nc1nccs1 | inactive
N#Cc1ccc(CN2CCN(CC(=O)Nc3ccccc3C(=O)NC3CC3)CC2)cc1 | inactive
CC(NC(=O)CSc1nc2c(cc1C#N)CN(C)CC2)c1ccccc1 (centres undefined) | inactive
CC(=O)Nc1ccc(-c2csc(NC=C3C(=O)OC(C)(C)OC3=O)n2)cc1 | inactive
Cc1cccc(C)c1NC(=O)CNC(=O)c1ccc2c(c1)OCCO2 | inactive
O=C(/C=C/NCc1ccc(F)cc1)c1ccccc1 | inactive
CC(=O)Nc1cccc(-c2csc(Nc3cccc(C)n3)n2)c1 | 1580 nM (active)
O=C(Nc1cc(Cl)ccc1N1CCOCC1)c1ccc(N2CCCC2=O)cc1 | inactive

SMILES | Potency
Cc1ccc(F)cc1NC(=O)CSCc1c(C)noc1C | inactive
CC(=O)Nc1cccc(-c2cnc3ccccc3n2)c1 | 3980 nM (active)
CCOC(=O)c1ccc(NC(=O)Cc2cccs2)cc1 | 4470 nM (active)
CC1CC1C(=O)OCC(=O)Nc1cccc(F)c1 (centres undefined) | inactive
O=C(Nc1ccccc1N1CCCCC1)c1ccc2nccnc2c1 | inactive
CC(C)(C)C1C/C(=C/c2ccco2)C(=O)/C(=C/c2ccco2)C1 (centres undefined) | inactive
CC(C)C(=O)Nc1ccc2c(c1)oc1ccccc12 | 891 nM (active)
COCC(C)NC(=O)c1ccc(-n2nc(C(F)(F)F)cc2-c2cccs2)cc1 (centres undefined) | inactive
Nc1ccc(N=Nc2ccccc2Cl)c(N)n1 | 2820 nM (active)
COc1cccc(-c2noc(C3CCCN(C(=O)c4ccc(F)cc4)C3)n2)c1 (centres undefined) | inactive
Cc1cc(Cl)ccc1OCc1nc(-c2ccncc2)no1 | 2820 nM (active)
CSc1ccc(C#N)cc1NC(=O)c1cccc(Cl)c1 | inactive
O=C(NCc1ccccc1CN1CCCC1)C1CCN(S(=O)(=O)c2ccc(Cl)cc2)CC1 | inactive
COc1ccc(C2=NN(C(=O)CSc3nnnn3C)C(c3ccco3)C2)cc1 (centres undefined) | inactive
O=C(/C=C\c1ccc2c(c1)OCO2)NC1(C(=O)Nc2ccc3c(c2)OCCO3)CCCCC1 | inactive
COc1ccc(-c2csc(Nc3ccccn3)n2)cc1 | 282 nM (active)
CCOc1cc(CNCc2ccccn2)ccc1OCC(=O)NC(C)(C)C | inactive
COc1ccc(CNC(=O)c2ccc3oc(C(C)C)nc3c2)cc1 | 2820 nM (active)
COc1ccc(C2Nc3ccccc3C(=O)N2Cc2ccccc2)cc1Cn1nnc2ccccc21 (centres undefined) | inactive
CCCc1nnc(NC(=O)c2cc(OC)cc(OC)c2)s1 | inactive
Cc1ccc(SCCC(=O)Nc2cc(C)on2)cc1 | inactive
NNC(=O)c1ccc(Cl)cc1Cl | inactive

SMILES | Potency
COc1ccc(CNC(=O)COC(=O)c2ccc(C)c(S(=O)(=O)N3CCOCC3)c2)cc1OC | inactive
CCN1C(=O)C(=O)N(CC(=O)Nc2cc(C)ccc2C)C1=O | inactive
CC(C)N(C(=O)CN1CCN(S(=O)(=O)c2ccc(Br)s2)CC1)C(C)C | inactive
Cc1noc(NS(=O)(=O)c2ccc(N/C=C/C(=O)c3ccccc3)cc2)c1C | inactive
COc1cccc(-c2nc3cc(C)ccc3o2)c1 | 3980 nM (active)
CC(=O)NC(=S)Nc1ccc(NC(=O)c2cccnc2)cc1 | inactive
CC1CCCC(NC(=O)c2cc(-c3ccncc3)nc3ccccc23)C1C (centres undefined) | inactive
O=C(N/N=C/c1ccccn1)c1cccnc1 | inactive
CC(=O)NCCc1nc2cc(NC(=O)c3ccccc3)ccc2n1C | 3550 nM (active)
Nc1c(C(=O)OCC(=O)Nc2ccc(OC(F)F)cc2)[nH]c(=O)[nH]c1=O | inactive
Cc1nnc(C)n1/N=C/c1ccc(C(C)C)cc1 | inactive
O=C(Nc1ccon1)c1nc[nH]c1C(=O)NCc1ccccc1 | inactive
COc1cccc(-c2cc(C(=O)N3CCN(c4ccccc4OC)CC3)no2)c1 | inactive
Cc1ccc(-n2cc3ccc([N+](=O)[O-])cc3n2)cc1 | 355 nM (active)
COc1ccc(S(=O)(=O)N2CCOCC2)cc1C(=O)Nc1nc2ccccc2s1 | inactive
CC(C)c1cc(C(N)=O)c(NC(=O)c2cccc(COc3ccc(Br)cc3)c2)s1 | 1260 nM (active)
Cc1cccc(NC(=O)Nc2nnc(-c3ccccc3)o2)c1 | inactive
Cc1ccc(NC(=O)CN(C)S(=O)(=O)c2cnc[nH]2)cc1C | inactive
O=C(Nc1ccc2c(c1)OCO2)c1ccc(N2C(=O)c3ccccc3C2=O)cc1 | inactive
Cc1ccc(/C=C/C(=O)OCC(=O)Nc2cccnc2Cl)cc1 | inactive
Cc1c(CNCCc2ccccc2)c(C(=O)O)c(C)n1-c1ccccc1 | inactive
CN(C)C(CNC(=O)c1cccc(C#N)c1)c1ccco1 (centres undefined) | inactive

SMILES | Potency
C=CCN(c1ccccc1C(=O)NCC(=O)OCC)S(=O)(=O)c1ccc(C)cc1 | inactive
Cc1ccn2cc(C(=O)NC3CCN(Cc4ccccc4)CC3)nc2c1 | inactive
COc1ccc(CCNC(=O)COC(=O)Cc2cccc(F)c2)cc1 | inactive
COc1ccc(CCNC(=O)COC(=O)C2CC2C)cc1 (centres undefined) | inactive
CCN(C(=O)CSc1ncnc2sccc12)c1c(N)n(Cc2ccccc2)c(=O)[nH]c1=O | inactive
COc1ccc(S(=O)(=O)N2CCOCC2)cc1NC(=O)Cc1coc2cc(C)ccc12 | inactive
O=C(Nc1ncccc1O)c1ccc(S(=O)(=O)N2CCCC2)cc1 | inactive
CCc1nnc(NC(=O)CCCSc2nc3ccccc3[nH]2)s1 | inactive
Cc1cccc(C(=O)c2cccc(C)c2)c1 | inactive
CCOC(=O)N1CCC(NC(=O)c2cnn3ccccc23)CC1 | inactive
O=C(c1ccncc1)N1CCN(c2ccc3ccccc3n2)CC1 | inactive
COc1cc2ccccc2cc1C(=O)Nc1nc(C)c(C(C)=O)s1 | 3980 nM (active)
COc1cc(OC)cc(-c2nc(=S)n3ccsc3n2)c1 | inactive
CSCCC(NC(=O)c1ccccc1)C(=O)N1CCN(Cc2ccc(Cl)cc2)CC1 (centres undefined) | inactive
COc1ccc(-c2noc(-c3ccc(C)cc3)n2)cc1 | 2000 nM (active)
Cc1ccc(S(=O)(=O)NCCC(=O)NCc2ccc(Cl)cc2)cc1C | inactive
Cc1nc(Cl)cc(N/N=C/c2ccccc2)n1 | inactive
CCN(CC)CCN1C(=O)C(=O)/C(=C(/O)c2ccc(OC)c(OC)c2)C1c1ccccn1 (centres undefined) | inactive
CN(C)CCN=c1cc(-c2ccccc2)oc2ccc(Cl)cc12 | 2820 nM (active)
Cc1c(C(=O)Nc2ccccc2)sc2nc3n(c(=O)c12)CCCCC3 | 2510 nM (active)
O=C(COc1ccc2oc3c(c2c1)CCCC3)Nc1ccccn1 | 1580 nM (active)
CNS(=O)(=O)c1ccc(C(=O)NCC(=O)NCCc2ccc3c(c2)OCCO3)cc1 | inactive

SMILES | Potency
O=C(CCNS(=O)(=O)c1ccccc1)NCCCc1ccccc1 | inactive
Cc1ccc(C(=O)c2c(NC(=O)c3ccccc3)sc(C)c2C)cc1 | inactive
CCOC(=O)c1cc(-c2ccccc2C)n(Cc2cc(C)no2)n1 | inactive
Cc1nc(-c2ccc(F)cc2)c(CC(=O)N(C)CC(=O)Nc2c(C)cccc2C)s1 | inactive
CCN(CC(=O)Nc1ccccc1C(F)(F)F)C(=O)C1CCN(C(=O)Nc2ccccc2)CC1 | inactive
COc1ccc(-c2nc(SCC(=O)N3CCCC3)n[nH]2)cc1 | inactive
COc1cc(OC)cc(-c2nnc(N(C)C(=O)c3ccncc3)s2)c1 | inactive
Cc1ccc(OCCCC(=O)Nc2ccc3c(c2)OCCO3)cc1 | inactive
O=C(O)c1ccc2c(c1)C(=O)N(c1ccc(/C=C/C(=O)c3ccccc3)cc1)C2=O | inactive
CN(CCc1ccccn1)C1CCCN(S(=O)(=O)c2ccccc2Cl)C1 (centres undefined) | inactive
N#Cc1c(NC(=O)C2CCCO2)sc2c1CCCCC2 (centres undefined) | 2240 nM (active)
COc1ccc2nc(SCc3ccccc3)nc(C)c2c1 | 1410 nM (active)
Cc1ccc(CC(=O)Nc2ccc(S(=O)(=O)N3CCOCC3)cc2)cc1C | inactive
O=C(Nc1ccc2ccccc2c1)/C(=C\c1ccc2c(c1)OCO2)NC(=O)c1ccco1 | inactive
CCN(c1cccc(C)c1)S(=O)(=O)c1ccc(-c2coc(C)n2)cc1 | inactive
CN(CC(=O)Nc1ccc(OC(F)(F)F)cc1)C(=O)C1CCC1 | inactive
Cc1ccc(C(=O)/C=C/Nc2ccc(S(=O)(=O)Nc3onc(C)c3C)cc2)cc1 | inactive
O=C(Nc1ccn(Cc2ccccc2)n1)c1n[nH]c([N+](=O)[O-])c1Cl | 355 nM (active)
C=CCC(NC(=O)Cc1ccccc1)C(=O)NCCC (centres undefined) | inactive
C/C(=N\NC(=O)c1nc(C)cc(C)n1)c1ccccc1 | 1780 nM (active)
O=C(COc1nc2ccccc2nc1N1CCOCC1)NCC(F)(F)F | inactive
